In PubChem BioAssay (Tox21):
Inconclusive results are not listed. Activity calls are given as the source filed them. Unless noted, the call rests on the fitted dose curve; in most records, active means well fitted curve in the direction sought with a large enough effect in the repeat runs; inconclusive means weak or mixed curves; inactive means no such curve, though single readings can be large; an effect the other way counts as inactive or inconclusive.

Tests used:
[1] = qHTS assay for small molecule agonists of the p53 signaling pathway (AID 651631; calls by dose curve; further: nearly all actives have a fitted effect of over 15% in size)
How it was run: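 Quantitative high-throughput format: 4,000 p53RE-bla HCT-116 cells/well, 5 h pre-incubation, 16 h compound exposure at 37 °C, 2 h room-temperature substrate step, fluorescence intensity measured.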

[2] = qHTS assay for small molecules that induce genotoxicity in human embryonic kidney cells expressing luciferase-tagged ATAD5 (AID 651632); further: nearly all actives have a fitted effect of over 15% in size
How it was run: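 Increased luciferase signal from ATAD5-tagged reporter cells indicates DNA-damage-driven ATAD5 induction. HEK293T cells are treated for 16 hr at 37C before detection with Amplite.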

[3] = qHTS assay for small molecule agonists of the p53 signaling pathway - cell viability (AID 651633; calls by dose curve;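 further: p53RE-bla HCT reporter cells with a stable beta-lactamase p53 reporter; series mostly up to about 83 µM; nearly all actives have a fitted effect of over 30% in size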)
How it was run: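 Viability counter-read: CellTiter-Glo luminescence (30 min, room temperature) in the same p53RE-bla plates. These plates had been exposed to compounds for 16 h at 37 C.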

[4] = qHTS assay for small molecules that induce genotoxicity in human embryonic kidney cells expressing luciferase-tagged ATAD5 - cell viability (AID 651634; calls by dose curve; further: nearly all actives have a fitted effect of over 25% in size; further: potency means the concentration at half of the fitted maximal effect)
How it was run: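 Cytotoxicity counterscreen in HEK293T cells bearing an ATAD5-luciferase reporter: live-cell protease activity measured by CellTiter-Fluor fluorescence after 15.5 hr compound exposure.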

[5] = qHTS assay for small molecule disruptors of the mitochondrial membrane potential (AID 720635)
How it was run: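 Mitochondrial membrane potential tracked with Mito-MPS dye, red aggregates (ex 540/em 590 nm) against green monomers (ex 490/em 535 nm). Compound treatment 1 hr at 37C, dye 30 min in HepG2.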

[6] = qHTS assay to test for compound auto fluorescence at 590 nm (red) in HepG2 cells (AID 720674)
How it was run: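 Red autofluorescence (Ex/Em 540/590 nm, Rose Bengal sodium equivalents) was measured in HepG2 cells, 2,000 per well in MEM plus 10% FBS, plated overnight at 37 C. Readings were taken 1 hr after adding 23 nL compound or DMSO, at 37 C and 5% CO2.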

[7] = qHTS assay to test for compound auto fluorescence at 535 nm (green) in HepG2 cells (AID 720675)
[8] = qHTS assay to test for compound auto fluorescence at 460 nm (blue) in HEK293 cells (AID 720678)
How it was run: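 Blue-channel (Ex/Em 405/460 nm) intensity measured in HEK293 cultures after overnight compound exposure at 37C; signal expressed relative to triamterene. Cells plated 2,000 per well in 10% dialyzed FBS medium and allowed 4-5 hr to attach.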

[9] = qHTS assay to test for compound auto fluorescence at 590 nm (red) in HEK293 cells (AID 720679)
How it was run: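 Red-channel autofluorescence (Ex/Em 540/590 nm; Rose Bengal sodium reference) was measured after overnight 37C, 5% CO2 exposure of attached HEK293 cells, 2,000 per well in medium with 10% dialyzed FBS.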

[10] = qHTS assay for small molecule disruptors of the mitochondrial membrane potential - cell viability (AID 720634; calls by dose curve;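 further: human HepG2 liver cancer cells; series mostly up to about 83 µM; nearly all actives have a fitted effect of over 20% in size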)
How it was run: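 After overnight attachment at 37 C, HepG2 cells received compound or DMSO vehicle for 1 hr. Viability is then taken from ATP-driven luminescence following a 30 min room-temperature CellTiter-Glo step.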
On the % scale 0 is the no-effect control and ±100 the full control effect.

ClCCCl
inactive: outcome [1] | Potency [2] | outcome [3] | Potency [4] | Potency [5] | outcome [6] | outcome [7] | outcome [8] | outcome [9]

CCCCCCN
inactive: outcome [1] | Potency [2] | outcome [3] | Potency [4] | outcome [6] | outcome [7] | outcome [8] | outcome [9]

COCCOC(=O)C1=C(C)NC(C)=C(C(=O)OC(C)C)C1c1cccc([N+](=O)[O-])c1 (stereo not given)
inactive: outcome [1] | Potency [2] | outcome [3] | Potency [4] | outcome [10] | outcome [6] | outcome [7] | outcome [8] | outcome [9]

CCO[Si](CCCS)(OCC)OCC
inactive: outcome [1] | Potency [2] | outcome [3] | Potency [4] | outcome [10] | outcome [6] | outcome [7] | outcome [8] | outcome [9]

Cc1cc2cc3c(C)cc(=O)oc3c(C)c2o1
inactive: outcome [1] | Potency [2] | outcome [3] | Potency [4] | outcome [10] | fluorescence, relative to Rose Bengal [6] 0.738% [at 18.6 µM] | fluorescence, % of fluorescein control [7] -0.0056% [at 18.6 µM] | fluorescence, % of triamterene [8] 1.9% [at 18.6 µM] | fluorescence, % of fluorescent control [9] 0.0391% [at 18.6 µM]

CC(=O)Nc1ccc(S(=O)(=O)Nc2ccc([N+](=O)[O-])cc2)cc1
inactive: outcome [1] | Potency [2] | outcome [3] | outcome [10] | outcome [6] | outcome [7] | outcome [8]

CC(=O)OC(C)OC(=O)C(C)c1ccc(-c2ccccc2)c(F)c1 (stereo not given)
inactive: outcome [1] | Potency [2] | outcome [3] | Potency [4] | Potency [5] | outcome [6] | outcome [8] | outcome [9]

O=C(O)c1cc(Cl)cc([N+](=O)[O-])c1Cl
inactive: outcome [1] | Potency [2] | outcome [3] | Potency [4] | outcome [10] | outcome [6] | outcome [8] | outcome [9]

O=C1c2ccccc2C(=O)N1CCl
inactive: outcome [1] | Potency [2] | outcome [3] | Potency [4] | outcome [6] | outcome [7] | outcome [8] | outcome [9]

CCCC/C=C/C=C\C=O
inactive: outcome [1] | Potency [2] | outcome [3] | Potency [4] | outcome [6] | outcome [7] | outcome [8] | outcome [9]

CCCCNc1ccc(C(=O)OCCN(C)C)cc1
inactive: outcome [1] | Potency [2] | outcome [3] | Potency [4] | Potency [5] | fluorescence, relative to Rose Bengal [6] -0.178% [at 18.6 µM] | fluorescence, % of fluorescein control [7] -0.0004% [at 18.6 µM] | fluorescence, % of triamterene [8] 0.259% [at 18.6 µM] | fluorescence, % of fluorescent control [9] 0.151% [at 18.6 µM]

CCCCN
inactive: outcome [1] | Potency [2] | outcome [3] | Potency [4] | outcome [10] | outcome [6] | outcome [7] | outcome [8] | outcome [9]

CN(C)C(=O)CNC(=O)Cc1ccccc1
inactive: outcome [1] | Potency [2] | outcome [3] | Potency [4] | Potency [5] | outcome [6] | outcome [7] | outcome [8] | outcome [9]

CC1(C)S[C@@H]2[C@H](N=CN3CCCCCC3)C(=O)N2[C@H]1C(=O)O
inactive: outcome [1] | Potency [2] | outcome [3] | Potency [4] | outcome [10] | outcome [6] | outcome [8] | outcome [9]

CC(=O)/C=C/C1C(C)=CCC(C)C1(C)C (stereo not given)
inactive: outcome [1] | Potency [2] | Potency [4] | outcome [10] | Potency [5] | outcome [6] | outcome [7] | outcome [8]

O=C(NCCN1CCOCC1)c1ccc(Cl)cc1
inactive: outcome [1] | Potency [2] | outcome [3] | Potency [4] | Potency [5] | outcome [6] | outcome [7] | outcome [8]

CCC(C=O)CC
inactive: outcome [1] | Potency [2] | outcome [3] | Potency [4] | outcome [10] | outcome [6] | outcome [7] | outcome [8] | outcome [9]

Nc1ccc([N+](=O)[O-])c(N)c1
inactive: outcome [1] | Potency [2] | outcome [3] | outcome [6] | outcome [8] | outcome [9]
active: Potency [4] 47.3 µM

CC1=CCC(C(C)C)=CC1
inactive: outcome [1] | Potency [2] | outcome [3] | Potency [4] | outcome [6] | outcome [7] | outcome [8] | outcome [9]

Nc1nnc(-c2cccc(Cl)c2Cl)c(N)n1
inactive: outcome [1] | Potency [2] | outcome [3] | Potency [4] | outcome [6] | outcome [8] | outcome [9]

CN1CCN(CC(=O)N2c3ccccc3C(=O)Nc3cccnc32)CC1
inactive: outcome [1] | Potency [2] | outcome [3] | Potency [4] | Potency [5] | outcome [6] | outcome [7] | outcome [8] | outcome [9]

CCCOC(=O)C(C)O (stereo not given)
inactive: outcome [1] | Potency [2] | outcome [3] | Potency [4] | outcome [6] | outcome [7] | outcome [8] | outcome [9]

OCCN(CCO)c1cccc(Cl)c1
inactive: outcome [1] | Potency [2] | Potency [4] | outcome [10] | Potency [5] | outcome [6] | outcome [7] | outcome [8]
